According to PubChem BioAssay (NCATS):
“And” between values parts separate entries of the source, which are not always exact repeats. Equal values may be shown once. A number with no mark means an inactive call. Inconclusive results are not listed. The source made the active and inactive calls. Calls follow the shape of the dose curve; as a rule, active = well fitted curve in the direction sought with a large enough effect; inconclusive = small, poorly fitted or top-dose-only effect, or another doubt; inactive = no such curve, though single readings can be large; an effect the other way counts as inactive or inconclusive.

molecular target: Guanine nucleotide-binding protein G(i) subunit alpha-1 (Homo sapiens) (UniProt P63096); assay: qHTS Assay for Inhibitors of RGS12 GoLoco Motif Activity (Green Fluorophore) (AID 879); details: Galphai1/FITC-RGS12 GoLoco peptide, fluorescence polarization; series mostly up to 57.1 µM; activity, negative = inhibition: at the top concentration;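 also: 0% = labeled peptide with Gαi1 and full inhibition = labeled peptide alone without protein; negative values mean loss of peptide binding seen as reduced polarization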
In short: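 A drop in FITC polarization marked displacement of the FITC-tagged RGS12 GoLoco peptide (10 nM) from Gαi1 (50 nM). Compounds were incubated 10 min at room temperature in Tris pH 7.5 buffer containing 150 mM NaCl, 0.1 mM GDP and 0.05% NP40; unlabeled peptide titration served as control.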

Sequence of Guanine nucleotide-binding protein G(i) subunit alpha-1 (Homo sapiens) (P63096 whole entry, looked up): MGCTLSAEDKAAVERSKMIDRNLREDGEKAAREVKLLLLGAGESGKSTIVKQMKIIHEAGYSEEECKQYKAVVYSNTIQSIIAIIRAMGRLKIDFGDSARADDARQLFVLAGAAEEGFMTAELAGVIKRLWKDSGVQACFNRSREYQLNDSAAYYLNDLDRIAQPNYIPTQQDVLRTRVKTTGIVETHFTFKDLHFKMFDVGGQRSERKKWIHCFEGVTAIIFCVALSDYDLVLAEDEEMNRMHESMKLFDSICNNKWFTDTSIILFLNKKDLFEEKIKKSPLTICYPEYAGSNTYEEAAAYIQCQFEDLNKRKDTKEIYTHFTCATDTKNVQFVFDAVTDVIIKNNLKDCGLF

Row | Structure (SMILES) | activity, negative = inhibition
1 | CCCC1O[C@@H]2C[C@H]3[C@@H]4CCC5=CC(=O)C=C[C@]5(C)[C@H]4[C@@H](O)C[C@]3(C)[C@]2(C(=O)CO)O1 (stereo not given in full) | -13.2%
2 | COc1cc(-c2ccc(=O)[nH]n2)ccc1OC(F)F | -3.83%
3 | CN1CCC[C@@H]1c1cccnc1 | -9.16%

molecular target: Cytochrome P450 2C9 (Homo sapiens) (UniProt P11712); assay: qHTS Assay for Inhibitors and Substrates of Cytochrome P450 2C9 (AID 883); details: recombinant CYP2C9, luciferin-H luminescence, 60 min; series mostly up to 57.1 µM; activity change, negative = inhibition: at the top concentration; also: nearly all actives have a fitted effect of over 60% in size; also: potency is read from the fitted curve at half-maximal effect; as to activity change, negative = inhibition: % is scaled to controls: 0 for no effect and ±100 for the full control effect
In short: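 Human CYP2C9 (10nM) with Luciferin-H at 100uM (its KM) in 25mM KPO4; compound preincubated 10 min at 37C, then NADPH regeneration for 60 min at 37C. Luciferin read by luminescence after detection reagent; normalized to 57uM sulphaphenazole as full inhibition.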

Sequence of Cytochrome P450 2C9 (Homo sapiens) (P11712 whole entry, looked up): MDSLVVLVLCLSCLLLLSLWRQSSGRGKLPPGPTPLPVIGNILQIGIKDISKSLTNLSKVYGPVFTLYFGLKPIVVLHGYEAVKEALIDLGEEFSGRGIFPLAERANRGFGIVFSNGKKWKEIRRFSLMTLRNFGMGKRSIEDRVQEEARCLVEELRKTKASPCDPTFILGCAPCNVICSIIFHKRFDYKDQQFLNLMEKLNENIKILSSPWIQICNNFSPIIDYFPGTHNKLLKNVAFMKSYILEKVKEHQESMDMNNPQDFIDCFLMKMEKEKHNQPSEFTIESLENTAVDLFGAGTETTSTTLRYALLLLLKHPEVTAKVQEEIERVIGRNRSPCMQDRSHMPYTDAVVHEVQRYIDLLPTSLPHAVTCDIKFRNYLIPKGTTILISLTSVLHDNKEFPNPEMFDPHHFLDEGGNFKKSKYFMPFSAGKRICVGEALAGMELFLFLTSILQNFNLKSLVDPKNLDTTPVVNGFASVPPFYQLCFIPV

Row | Structure (SMILES) | Potency | activity change, negative = inhibition
4 | CCCCOc1ccc(C(=O)CCN2CCCCC2)cc1 | 2.51 µM (active) | –
5 | CCOc1ccc(Cc2nccc3cc(OCC)c(OCC)cc23)cc1OCC | 3.98 µM (active) | –
6 | COc1ccc(CCN2CCC(Nc3nc4ccccc4n3Cc3ccc(F)cc3)CC2)cc1 | – | -10.7% [at 25.6 µM]

molecular target: Cytochrome P450 3A4 (Homo sapiens) (UniProt P08684); assay: qHTS Assay for Inhibitors and Substrates of Cytochrome P450 3A4 (AID 884); details: recombinant CYP3A4, Luciferin-PPXE luminescence; series mostly up to 57.1 µM; activity change, negative = inhibition: at the top concentration; also: % is scaled to controls: 0 for no effect and ±100 for the full control effect; nearly all actives have a fitted effect of over 50% in size
In short: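 Luminescent readout of luciferin produced by CYP3A4 (20 nM) dealkylation of Luciferin-PPXE, 25 uM (its KM). NADPH-driven reaction ran 60 min at RT after 10 min compound preincubation; data scaled to 57 uM ketoconazole as 100% inhibition.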

Sequence of Cytochrome P450 3A4 (Homo sapiens) (P08684 whole entry, looked up): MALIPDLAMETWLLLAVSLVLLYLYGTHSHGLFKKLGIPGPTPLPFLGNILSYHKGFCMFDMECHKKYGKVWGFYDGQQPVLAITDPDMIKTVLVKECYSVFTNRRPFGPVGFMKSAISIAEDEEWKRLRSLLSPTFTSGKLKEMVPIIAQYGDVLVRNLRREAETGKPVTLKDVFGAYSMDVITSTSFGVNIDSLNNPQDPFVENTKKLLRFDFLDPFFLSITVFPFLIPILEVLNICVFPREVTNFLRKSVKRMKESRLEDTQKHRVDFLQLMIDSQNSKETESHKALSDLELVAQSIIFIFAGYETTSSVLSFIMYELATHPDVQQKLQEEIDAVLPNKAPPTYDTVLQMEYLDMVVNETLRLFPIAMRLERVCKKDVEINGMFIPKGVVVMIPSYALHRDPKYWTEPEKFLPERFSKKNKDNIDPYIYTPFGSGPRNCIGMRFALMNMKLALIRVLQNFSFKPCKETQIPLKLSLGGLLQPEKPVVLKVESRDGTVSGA

Row | Structure (SMILES) | activity change, negative = inhibition
7 | CCCCCCCCCCCCCCCCOP(=O)([O-])OCC[N+](C)(C)C | -4.34%
8 | Cc1ccc(C(=O)C(C)CN2CCCCC2)cc1 (stereo not given) | -18.2%
9 | Oc1c(I)cc(I)c2cccnc12 | -22.6%
10 | CC(C)(CO)[C@@H](O)C(=O)NCCCO | -15.5%
11 | Oc1ccc(Cl)c2cccnc12 | -13.7%
12 | CC(=O)Nc1c(I)cc(I)c(C(=O)O)c1I | -2.89%
13 | COc1cc(-c2ccc(=O)[nH]n2)ccc1OC(F)F | -16.1%
14 | COc1ccc(C2C(=O)c3ccccc3C2=O)cc1 | -23.4%
15 | Cc1c(C(N)=O)cc([N+](=O)[O-])cc1[N+](=O)[O-] | -37.2%
16 | OCc1ccccc1O | -7.15%
17 | COc1cc(OC)cc(OC)c1 | -20.7%
18 | Cc1cccc(C)c1NC(=O)CN1CCN(CCCC(c2ccc(F)cc2)c2ccc(F)cc2)CC1 | 45.5% [at 25.6 µM]
19 | CO/N=C1\CN(c2nc3c(cc2F)c(=O)c(C(=O)O)cn3C2CC2)CC1CN (stereo not given) | -24.3%
20 | CCCCOc1cc(C(=O)NCCN(CC)CC)c2ccccc2n1 | -18.7%
21 | CCN(CCCc1ccccc1)CCCc1ccccc1 | 1.75%
22 | CCN1CCN(c2cc3c(cc2F)c(=O)c(C(=O)O)cn3C2CC2)CC1 | -9.55%
23 | CC(CCc1ccccc1)NCC(O)c1ccc(O)c(C(N)=O)c1 (stereo not given) | 3.07%
24 | CCOc1ccc2nc3cc(N)ccc3c(N)c2c1 | -27.7%

molecular target: Cytochrome P450 3A4 (Homo sapiens) (UniProt P08684); assay: qHTS Assay for Activators of Cytochrome P450 3A4 (AID 885); details: recombinant CYP3A4, Luciferin-PPXE luminescence, 60 min; series mostly up to 57.1 µM; activity change, positive = activation: at the top concentration; also: nearly all actives have a fitted effect of over 65% in size
In short: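 Activators are scored by enhanced luminescence from CYP3A4 conversion of luciferin-PPXE (25uM, equal to KM) to luciferin, after 60 min at RT with an NADPH-regenerating system.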

Row | Structure (SMILES) | activity change, positive = activation
25 | COc1cccc2c1C(=O)c1c(O)c3c(c(O)c1C2=O)C[C@@](O)(C(=O)CO)C[C@@H]3O[C@H]1C[C@H](N)[C@H](O)[C@H](C)O1 | -65.3%
26 | CNCC[C@@H](Oc1ccccc1C)c1ccccc1 | -38.9%
27 | CCCC1O[C@@H]2C[C@H]3[C@@H]4CCC5=CC(=O)C=C[C@]5(C)[C@H]4[C@@H](O)C[C@]3(C)[C@]2(C(=O)CO)O1 (stereo not given in full) | -87.6%
28 | CCCCc1nc(Cl)c(CO)n1Cc1ccc(-c2ccccc2-c2nn[nH]n2)cc1 | -76.8%
29 | CC(Cc1cccc(C(F)(F)F)c1)NCCOC(=O)c1ccccc1 (stereo not given) | -107%
30 | O=C(OCC(O)CO)c1ccccc1Nc1ccnc2cc(Cl)ccc12 (stereo not given) | -115%
31 | COc1c2occc2c(OC)c2c(=O)cc(C)oc12 | -82.5%
32 | CCCCOc1ccc(C(=O)CCN2CCCCC2)cc1 | -34.8%
33 | CCOc1ccc(Cc2nccc3cc(OCC)c(OCC)cc23)cc1OCC | -108%
34 | COc1ccc(CCN2CCC(Nc3nc4ccccc4n3Cc3ccc(F)cc3)CC2)cc1 | -50.2%

molecular target: Cytochrome P450 2D6 (Homo sapiens) (UniProt P10635); assay: qHTS Assay for Inhibitors and Substrates of Cytochrome P450 2D6 (AID 891); details: recombinant CYP2D6, luciferin-ME EGE luminescence; series mostly up to 57.1 µM; activity change, negative = inhibition: at the top concentration; also: nearly all actives have a fitted effect of over 60% in size; also: potency is read from the fitted curve at half-maximal effect;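 as to activity change, negative = inhibition: luciferin methyl ether substrate demethylated by CYP2D6 with NADPH regeneration; % is scaled to controls: 0 for no effect and ±100 for the full control effect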
In short: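 Luminescent read-out of luciferin formed by 5 nM human CYP2D6 demethylating 30 uM Luciferin-ME EGE (Km level) over 60 min at room temperature after NADPH regeneration addition. Data normalized to full inhibition by 1.43 uM quinidine.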

Sequence of Cytochrome P450 2D6 (Homo sapiens) (P10635 whole entry, looked up): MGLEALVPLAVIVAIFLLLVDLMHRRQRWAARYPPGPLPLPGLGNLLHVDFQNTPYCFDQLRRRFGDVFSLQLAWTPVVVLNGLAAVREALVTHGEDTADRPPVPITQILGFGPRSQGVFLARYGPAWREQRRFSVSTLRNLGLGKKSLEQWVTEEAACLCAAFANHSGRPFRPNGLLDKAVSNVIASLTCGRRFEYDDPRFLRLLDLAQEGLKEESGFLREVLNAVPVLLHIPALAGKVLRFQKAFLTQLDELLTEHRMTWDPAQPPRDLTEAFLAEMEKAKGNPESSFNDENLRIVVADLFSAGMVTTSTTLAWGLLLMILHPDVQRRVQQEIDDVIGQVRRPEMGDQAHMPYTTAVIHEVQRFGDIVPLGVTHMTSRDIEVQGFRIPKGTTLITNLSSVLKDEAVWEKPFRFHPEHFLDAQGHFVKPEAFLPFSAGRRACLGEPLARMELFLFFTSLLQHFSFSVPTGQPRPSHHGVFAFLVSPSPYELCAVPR

Row | Structure (SMILES) | activity change, negative = inhibition | Potency
35 | COc1cc(-c2ccc(=O)[nH]n2)ccc1OC(F)F | 0.004% | –
36 | Cc1cccc(C)c1NC(=O)CN1CCN(CCCC(c2ccc(F)cc2)c2ccc(F)cc2)CC1 | – | 5.01 µM (active)
37 | OC(CCN1CCCCC1)(c1ccccc1)c1ccccc1 | – | 5.01 µM (active) and 1.26 µM (active)
38 | CCCCOc1ccc(C(=O)CCN2CCCCC2)cc1 | – | 5.01 µM (active)
39 | COc1ccc(CCN2CCC(Nc3nc4ccccc4n3Cc3ccc(F)cc3)CC2)cc1 | – | 7.94 µM (active)
40 | CCN1CCC[C@H]1CNC(=O)c1c(OC)ccc(Br)c1OC | – | 0.199 µM (active)
